Data as given in the supplement of paper PMC12632987.
Whole data set: some 2,300 sequences, median “median log2 fold change of GCK-ALFA target abundance (FLAG IP / Myc IP barcode read proportion)” near 0.095, cut for the lowest 2% near -0.47. The list comes from a sample in which the lowest values are over-represented; it also holds similar and randomly drawn sequences.

B1: LC3A_28_691 (protein)
chain: SAIDETIARIRAQAEAALAAGEEALLEVTVPATATQEDIDRLIATIREAVERLAGVGKVYIVVDVESGVAQENITRLADALDELEAEYPNVTVVIALDED
B2: LC3A_28_654 (protein)
chain: EEVEKELKEALKEAEEAKKKKEPAVITIKVSGKVNEEELKKILETLEKIAELLKDIKGSAIIIDLDKDVKEEFKNKLIDKAEELEKKYPNVTVIIALEER
B3: LC3A_3_1762 (protein)
chain: MEAFIEAAAKELKEAGASEELIEKASRALRLLLERGLEETAKEFVKVLLELLKKSEELALDLAEDVLTLLETSTLSPEELAKAVRSEMNAALSEAEIEEL
B4: LC3A_28_950 (protein)
chain: MSIEENIEKALKEAKEAKEKNEPVVITLVLEDDPSEEAVEALIEAMEEIAELLKDIKGTTIIVDVSSKVKQEHIDAIADKGEEIEKKYPNINVIIALDED
B5: LC3A_102_127 (protein)
chain: EVEKLKKELLEKVKKEVEKLLEKDKSLSEEEKKKILELAEKLAEAKLENAEIEIQHGFVDIYLEDKAIELQEELEKIDKELAKKINEIIEKGVEEFRKKL
B6: LC3A_free_46_2348 (protein)
chain: YKAEILIDLLAKDKETLEKAVKEIVEEAKKIAEKYNLELEIKVKIEKLEDGSYYAEIEITLKGETEEDLQKAVNELINKIEEIAKKYGVAAIISYEIIKE
B7: LC3A_28_708 (protein)
chain: NPLEESIKKALEEAKAAAKAGESTVITIKVPGSATEEDIEKLIKALEEIAEITKDLPSTSIIIDVDGGVKQEHIDKIADAAEEIEKKYPNVTVIIALDET
B8: LC3A_147_403 (protein)
chain: YIVEADIDIITKNAKEEVLAAFEEIVEELKEKGYEVELEVEVEKLDEDTWYINVKIKVETETKEEAEEVADYIEDKIDEIEEKLKDKILASLISIEIIEE
B9: LC3A_free_46_2366 (protein)
chain: VKAEIDIDFLVETKEKAEELAKELEEEIKKIAEKYGVKVKIEVKIIKNPDGTYSLEIEIELEAENKETLQKAVNEIIDSIDKIAEKFNVSYIISVEIIDE
B10: LC3A_28_934 (protein)
chain: MTVEERIKKALEEAEKAAKAGEPVVITIKVTSKDTQEEIDKLIKTIKEIAEILKNVKGAAIIVDVDAGVPQERIDKIADTLEEIEKKYPNINAILALDED
B11: LC3A_3_1491 (protein)
chain: MEELLERMREVLEARGASEEQIEEVLEAVEELLELGYEETVEELIELFEANPDLDPEQIVTAVLITLEVAEEEDLSEEELVERARRIFEDVAEIEALDEE
B12: LC3A_3_1490 (protein)
chain: REELLERMRAVLEARGASPEQIAEVLEAAERLLELGYEETVETLIELFEANPDLDPLDIVTAVLITLEVAEEEDLSEEELVERAREIFENVREIEALDEN
B13: LC3A_28_1022 (protein)
chain: SALDEELEALRAEVEAALARGEDVLLEVTIKPTDSLEEVRRKMERVKEIALEASKRGKVDVLIDVEKGVSQEKIDIVMDAAEELEEEDPSVNVIIALEEE
B14: LC3A_141_383 (protein)
chain: MKKEFEMEATKETADEVFKFMEEVEKETLEMIKESGGKPVKMKVKITATNEKTGEVVEKEEEYIVTEENADLVADGIEIEVLSLLDRVGGKVKVKVTLES
B15: LC3A_28_1063 (protein)
chain: SKVEAEIKKALAEAKEAVAAGEEALVTITIDDSDSDEDVEKKLKTMEEIAELTKTLPRTTILVDIDSSRKEEISKKVSEVGDKLEKKYPNVTVIIALSEE
B16: LC3A_147_511 (protein)
chain: YEVEVDVDIITKDAEEEVIEEFKEIAEELKKKGYEVELEIEVEELENGITYIHVKITVKTETEEEAKEVANYILDKIDEIEEKLKDKILGSMISVEIIKK
B17: LC3A_147_431 (protein)
chain: YITTVDIDVLTKDAEEEVIKAAKEIEEELKAKGYEVELEIEVEELENGEKYIHIKITVKTETEEEAKEAADYIVDKFEELEEKLKDKILGSIISVEIEEA
B18: LC3A_free_8_2456 (protein)
chain: SSQKLVDTAVKLLEEMEKELTELAKKEGLSRLDILELELEIGSLIAEVISLVDKSPEEILETTKEGLEEIIELAKELGEEVAKLAEEKSKEIIEELEKLI
B19: LC3A_28_1295 (protein)
chain: SEIEKNLKEALAEAKKAKAEGKQVVITVKVPGDATQEEIELVIKGLEEIAKVLEDVPNQTIIIDVEAGVKQEHIDLLADRAEEIEKKYPNVTVIIALDED
B20: LC3A_28_1058 (protein)
chain: MSIEEQLEKALEEAKEAVKKGEEALVELKINKDSTEEDVEKVLETMKEIAELTKDLPSVSIVVDVDHENKEEVTKKVSELGDELEKKYPNVTVIIALSEE
B21: LC3A_28_1049 (protein)
chain: SPIEEELKRALEEAKEAVARGEEALIRLTIGKDATEEDVEKVLETMEEIAELTKSLPRVDIVVDVDSENKEEVTKKIAEKGEELEKKYPNVTVYIALSEE
B22: LC3A_28_738 (protein)
chain: SAIEKELEKAIKEAKEAAKAKEPKVITITVPGTANEEDIELVIKALEEIAEILKDVKDQAIIIDVDGKLDPELLKKLMDKAEEIEEKYPNVTVIIALDEE
B23: LC3A_free_8_2444 (protein)
chain: STQKLVDEVTELLDEMEERVEEKAKELGLSELDILDLSLLIGSLIAEIISAVDKSIEEIRKIVEEDMEEIIEEARELSEEIAEIVEETKERILELIDEAE
B24: LC3A_28_1082 (protein)
chain: SAVDAQIAAALAALRAAKAAGEEALLTLTLTEDATQEDVDRLIAGLEEIAELARDAARVTVVIDLDGKIPQEHIDRIADAAERIEERVPNVTVIIALDEE
B25: LC3A_free_39_2223 (protein)
chain: SEEEIEKLIKEVAKESGIDYEELKKKIEEIKEVGKLSNEQILEIVKAILEAVKAGADAKEILEEALKLTKELVAAGKSPEEIKEEILELIEDYRNLVPLD
B26: LC3A_3_1370 (protein)
chain: MEEEKAATLAELKAAGKSEETIAAVEKTLDALIEKGYEEAAKTFMELLKELKDLSDEILLAFAEDVLKAVEEEDLSEEELIKFIKEEATIARNEQEIIEL
B27: LC3A_28_1052 (protein)
chain: SHIDEQIEKALKEAEEAKAKGEEALIELHIGKDANEEDVEKVLETIEKIAEITKDLPSVTIIVDVDNPNKEEVTKKIDEVGEELAKKYPNVTVIIALSEE
B28: LC3A_28_1053 (protein)
chain: SAIDKQLEAALAEARAAAAAGEEALITLTIPENATEEDVEKVLATIREIAEITKDLPATTIIVDVDNKNQEEVTKKIDEVGEELAKKYPNVTVIIALSEN
B29: LC3A_free_46_2334 (protein)
chain: TLVVVEVDVLAPDRATAEAFVADLEARIRARLAEAGIDAEVEVELEEGPDGKTFRVTVKVRLKDPEADPQEVADLVVDAIDESAEEHGLSYIISVEIIEE

target: MAP1LC3A, Q9H492; test: median log2 fold change of GCK-ALFA target abundance (FLAG IP / Myc IP barcode read proportion) (log2 ratio); each designed protein is fused to an ALFA-tag nanobody in HEK293 cells to bring the named protein to FLAG-tagged glucokinase (GCK); Myc marks an untargeted standard; higher = target protein stabilised (more abundant); conditions: target protein: 3xFLAG-MCP-GCK-ALFA reporter; HEK293 landing pad (RPLP)
Outline: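 Binders fused to an ALFA nanobody were recombined as a library into HEK293 landing-pad cells, which were induced with 2 μg mL^−1 doxycycline and then transfected to express a FLAG-tagged target and a Myc-tagged standard. After 48 h, circular RNA barcodes recovered by anti-FLAG and anti-Myc immunoprecipitation of lysates were reverse transcribed, amplified and sequenced. Each binder's target abundance is the median log2 ratio of FLAG to Myc barcode read proportions, from barcodes present at ≥10^−7 in both replicates, binders carrying ≥3 barcodes per replicate, a 10^−6 pseudocount and pooled replicates.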

Point of comparison: B4, “median log2 fold change” value 0.204. Against it:
- B1 — lower, -0.0472
- B2 — within 0.2 log units, 0.153
- B3 — within 0.2 log units, 0.226
- B5 — lower, -0.519
- B6 — lower, -0.204
- B7 — within 0.2 log units, 0.0817
- B8 — lower, -0.0503
- B9 — within 0.2 log units, 0.102
- B10 — within 0.2 log units, 0.252
- B11 — lower, -0.577
- B12 — lower, -0.342
- B13 — within 0.2 log units, 0.00506
- B14 — within 0.2 log units, 0.328
- B15 — within 0.2 log units, 0.0338
- B16 — lower, -0.745
- B17 — within 0.2 log units, 0.117
- B18 — lower, -0.163
- B19 — within 0.2 log units, 0.184
- B20 — lower, -0.699
- B21 — lower, 0.00401
- B22 — within 0.2 log units, 0.167
- B23 — lower, -0.324
- B24 — within 0.2 log units, 0.081
- B25 — lower, -0.0674
- B26 — within 0.2 log units, 0.233
- B27 — lower, -0.553
- B28 — lower, -0.454
- B29 — within 0.2 log units, 0.0611
